# Measured values from PubChem BioAssay AID1030 (National Center for Advancing Translational Sciences (NCATS), 2008).
# The whole screen tested about 220,000 compounds, of which about 16,000 (7.3%) were called active. Inconclusive results (about 25%) are left out. Only a selection was taken, and actives are over-represented in it overall. A number with no mark means an inactive call. The call rests on the fitted dose curve; in most records, active means well fitted inhibition curve with a large enough effect (not every such curve was filed as active); inconclusive means small, poorly fitted or top-dose-only effect, or another doubt; inactive means no such curve, though single readings can be large or run the other way.
# Target: Aldehyde dehydrogenase 1A1 (Homo sapiens) (UniProt P00352)
# Assay: qHTS Assay for Inhibitors of Aldehyde Dehydrogenase 1 (ALDH1A1);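 on activity, negative = inhibition: plate controls were no enzyme wells and a reference inhibitor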
# Settings: Purified ALDH1A1, NADH fluorescence, propionaldehyde substrate; series mostly up to 75.3 µM; activity, negative = inhibition: at the top concentration
# Potency means the concentration at half of the fitted maximal effect.
# Aldehyde dehydrogenase 1A1 (Homo sapiens), sequence (P00352 whole entry, looked up): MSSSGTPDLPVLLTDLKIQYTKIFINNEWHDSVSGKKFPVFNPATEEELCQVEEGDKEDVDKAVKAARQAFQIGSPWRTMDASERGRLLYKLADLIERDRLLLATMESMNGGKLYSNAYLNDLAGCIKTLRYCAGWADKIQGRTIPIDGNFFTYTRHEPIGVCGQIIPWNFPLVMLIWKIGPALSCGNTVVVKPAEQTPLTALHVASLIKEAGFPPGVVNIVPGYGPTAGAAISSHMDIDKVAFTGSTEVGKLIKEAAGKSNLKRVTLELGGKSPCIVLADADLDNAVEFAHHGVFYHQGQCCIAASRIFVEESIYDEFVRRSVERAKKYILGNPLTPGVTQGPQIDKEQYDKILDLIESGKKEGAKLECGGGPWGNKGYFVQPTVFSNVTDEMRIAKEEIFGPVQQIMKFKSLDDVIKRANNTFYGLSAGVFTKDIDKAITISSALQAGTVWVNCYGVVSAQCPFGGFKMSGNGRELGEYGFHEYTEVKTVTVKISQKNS
SMILES,"activity, negative = inhibition",Potency
COc1ccc(-n2cnnc2SCC(=O)Nc2cccc([N+](=O)[O-])c2)cc1,5.76%,
O=C(O)C1CC=CCC1C(=O)Nc1ccccc1C(=O)N1CCN(c2ccccc2)CC1 (stereo not drawn),3.98%,
Cc1c(Cl)c([N+](=O)[O-])nn1CCCC(=O)NC(C)c1ccccc1 (stereo not drawn),-5.68%,
Cn1c(=O)c2c(nc(SCC(=O)Nc3ccccc3N3CCCCC3)n2C)n(C)c1=O,-12.6%,
CC(C)C(O)C1CCN(Cc2nc(Cc3ccccc3Cl)no2)CC1 (stereo not drawn),-0.592%,
CNC(=O)c1ccc(NC(=O)c2cccc(C(F)(F)F)c2)cc1,2.1%,
COc1ccc(NC(=O)COc2ccc(C(=O)OCC(=O)N(C)C3CCS(=O)(=O)C3)cc2OC)cc1 (stereo not drawn),-5.23%,
COc1ccc(/C=N/NC(=O)c2ccncc2)cc1CN1CCCc2ccccc21,-1.8%,
COc1ccc(CN(C)Cc2nc3cc(OC)c(OC)cc3c(=O)[nH]2)c(OC)c1,6.82%,
CN1CCN(CCC(=O)N/N=C/C=C2\N(C)c3ccccc3C2(C)C)CC1,3.13%,
CN(C)S(=O)(=O)c1cccc(NC(=O)COC(=O)c2cc(=O)[nH]c(=O)[nH]2)c1,9.89%,
O=C(C(=O)N1CCc2ccccc2C1)N1CCc2ccccc2C1,8.43%,
Cc1ccc(C(=O)Cn2cc([N+](=O)[O-])nc2C)cc1,9.11%,
COc1ccc(S(=O)(=O)N2CCN(C(=O)c3cc(C)oc3C)CC2)cc1,-3.86%,
COC(=O)CNC(=O)c1ccccc1F,12.2%,
COc1ccc(Nc2nc(N)nc(CSC(=S)N3CCC(C)CC3)n2)cc1,,3.16 µM (active)
NNC(=O)C1CCCn2c1nc1sc3c(c1c2=O)CCCC3 (stereo not drawn),,12.6 µM (active)
Cc1ccc(C)c(NC(=O)CCC(=O)N/N=C2/CC(=O)CC(C)(C)C2)c1,-0.74%,
Cc1nnc(CN(C)Cc2cn[nH]c2-c2ccc(-c3ccccc3)cc2)o1,,12.6 µM (active)
N/C(=N\OC(=O)c1ccc([N+](=O)[O-])cc1)c1ccccn1,13.7%,
CC(=O)Nc1ccc(S(=O)(=O)Nc2ccc(N3CCOCC3)c(F)c2)cc1,-1.53%,
CCOc1ccc(C(CC(=O)O)NC(=O)C23CC4CC(CC(C4)C2)C3)cc1OC (stereo not drawn),3.06%,

SMILES,"activity, negative = inhibition",Potency
CN(C(=O)CC(NC(=O)c1ccccc1)(c1ccccc1)c1ccccc1)c1ccccc1,4.49%,
C/C(=N\N)c1c(-c2ccccc2)c2cc(Br)ccc2[nH]c1=O,,inactive
CCOC(=O)c1cnc2c(c(C)nn2CC)c1Cl,,inactive
C=CCN(c1ccc(Cl)cc1)S(=O)(=O)c1cccc(C(=O)OCC(=O)N(C)C)c1,-5.46%,
CCCCCCCCCCCCC(NC(C)=O)(C(=O)OCC)C(=O)OCC,2.57%,
COc1ccc2[nH]cc(CCNc3ncnc4ccc(-c5ccc(C(=O)N(C)C)cc5)cc34)c2c1,,25.1 µM (active)
COc1cc(C2CC(=O)c3cnc(NC(C)=O)nc3C2)cc(OC)c1OC (stereo not drawn),-3.5%,
Cn1c(=O)[nH]c(=O)c2c1nc(Br)n2CCCCSc1nc2ccccc2o1,-7.93%,
CC1(C)Oc2ccc3ccc(=O)oc3c2/C(=C/NCCO)C1=O,,25.1 µM (active)
CCOC(=O)C(NC(C)=O)C(=O)Nc1ccc(OC)cc1 (stereo not drawn),6.93%,
C=CCN(CC=C)CCOc1ccccc1[N+](=O)[O-],-17%,
S=C(NCCc1ccccc1)N1CCCCC1,-4.74%,
COc1cc(SC)ccc1C(=O)Nc1cc(C)ccn1,,22.4 µM (active)
CCCc1cc(-c2n[nH]c(=S)n2Cc2ccccc2)cs1,,7.94 µM (active)
CCOC(=O)Cn1c(=O)oc2cc(S(=O)(=O)NCC3CCCO3)ccc21 (stereo not drawn),1.27%,
CN1CCN(C(=O)CCc2nc(-c3ccc(Cl)cc3)no2)CC1,11.6%,
CC1=C(C(=O)OC2CCCCC2)C(c2cccnc2)n2ncnc2N1 (stereo not drawn),,20 µM (active)
CC(CC(=O)N1CCN(c2ccccc2)CC1)c1ccccc1 (stereo not drawn),13.1%,
Cc1nc2ccccc2c2oc(C(=O)NCCCN3CCC(C)CC3)cc12,-1.82%,
C=CCn1c(SCC(=O)/C(C#N)=C(\C)N)nc2sc(C)c(C)c2c1=O,-5.93%,
CCc1nnc(NC(=O)CCN(c2ccc(C)cc2)S(=O)(=O)c2ccccc2)s1,-0.208%,
O=C(O)CCN(Cc1ccccc1)S(=O)(=O)c1c(Cl)cccc1Cl,-4.7%,

SMILES,"activity, negative = inhibition",Potency
S=C(c1ccc(-c2ccccc2)o1)N1CCCCC1,,3.55 µM (active)
Cc1cc(C(=O)NNS(=O)(=O)c2ccccc2C(F)(F)F)nn1C(C)(C)C,-6.99%,
Nc1ccc(OCC(O)C[n+]2ccc(CCS(=O)(=O)[O-])cc2)cc1 (stereo not drawn),-10%,
COc1ccc(CN2CCC(c3nc4ccc(Cl)cc4[nH]3)CC2)cc1,10.1%,
Cc1cc(C)cc(NC(=O)N2CCCCCCC2)c1,-1.68%,
Cn1cnc([N+](=O)[O-])c1Sc1ccccc1,,11.2 µM (active)
CC(NC(=O)COC(=O)c1ccc2c(c1)OCO2)c1ccccc1 (stereo not drawn),-4.82%,
Cc1cccnc1NC(=O)CSc1nnc(COc2ccc(C(C)C)cc2)n1C,9.2%,
O=c1cc(O)nc(SCc2ccccc2Cl)[nH]1,1.42%,
FC(F)(F)c1cccc(-c2nc(COc3ccc(Cl)cc3Cl)no2)c1,6.34%,
NS(=O)(=O)c1ccc(N2C(=O)C3C4CC(C(Br)C4Br)C3C2=O)cc1 (stereo not drawn),6.76%,
Cc1nn(CCOc2ccccc2)c(=O)n1-c1ccccc1F,-4.02%,
CCn1c(SCC(=O)N/N=C/C=C/c2ccccc2[N+](=O)[O-])nnc1-c1ccccc1,,7.94 µM (active)
Cc1ccc(CNC(=O)c2cccnc2Cl)cc1,11.7%,
COc1ccc(N2C(=O)C(Cc3ccccc3)NC2=S)cc1 (stereo not drawn),14.4%,
COc1cc(C(=O)N(Cc2ccc(N(C)C)cc2)C2CCS(=O)(=O)C2)cc(OC)c1OC (stereo not drawn),-4.2%,
CC(C(=O)N=Nc1c(O)n(C)c2ccc(Br)cc12)n1cnc2ccccc2c1=O (stereo not drawn),-6.13%,
COc1ccc(C2C(C(=O)Nc3ccccc3OC)=C(C)Nc3nnnn32)c(OC)c1 (stereo not drawn),-14.3%,
Nc1ncnc(Nc2cccc(Cl)c2Cl)n1,-11.2%,
CCC(=O)Nc1cc(C(F)(F)F)ccc1N1CCCC1,11.1%,
O=C(c1ccco1)N1CCN(C(=O)C2c3ccccc3Oc3ccccc32)CC1,,8.91 µM (active)
O=C(CCCN1C(=O)C2C3C=CC(C3)C2C1=O)N1CCN(c2ccccc2)CC1 (stereo not drawn),,12.6 µM (active)

SMILES,"activity, negative = inhibition",Potency
Cc1nnc(SCC(=O)N2CCOCC2)[nH]c1=O,-0.185%,
COc1ccc(C(=O)N(Cc2ccc(N(C)C)cc2)C2CCS(=O)(=O)C2)cc1 (stereo not drawn),,5.62 µM (active)
O=C1COc2ccc(C(=O)COC(=O)c3cccnc3Cl)cc2N1,-2.97%,
CC(=O)Nc1ccc(C(=O)OCC(=O)Nc2ccc([N+](=O)[O-])cc2C(F)(F)F)cc1,-0.0444%,
O=C(COC(=O)CC1CC2CCC1C2)NC(=O)NC1CCCC1 (stereo not drawn),-3.73%,
O=C1CCCC(O)=C1N=Nc1ccc2ncsc2c1,,25.1 µM (active)
Cc1ccc(CNC(=O)CCCNC(=O)c2ccc(Cl)cc2)n1C,,28.2 µM (active)
CCCCCn1c(SCCC(C)C)nc2c1c(=O)[nH]c(=O)n2C,,22.4 µM (active)
S=c1[nH]nc2c3c4c(sc3ncn12)CCCC4,,25.1 µM (active)
CCOC(=O)c1cc2ccccc2nc1C,5.37%,
CCOC(=O)C1(Cc2cccc(OC)c2)CCCN(S(=O)(=O)c2cccnc2)C1 (stereo not drawn),-6.96%,
COC(=O)Cc1c(O)ccn(Cc2cccc(C(F)(F)F)c2)c1=O,-4.24%,
Cc1cc(C(=O)CC#N)c(C)n1-c1c(C)n(C)n(-c2ccccc2)c1=O,17.2%,
O=C(CSc1ncn[nH]1)Nc1ccnc2ccccc12,,22.4 µM (active)
COC(=O)COc1ccc(S(=O)(=O)N2CCOCC2)cc1,10.5%,
O=c1cc(-c2ccccc2)nc(N2CCCCC2)[nH]1,-8.51%,
C=CCOc1nc2c(c(=O)n(C)c(=O)n2C)n1Cc1ccc(Cl)cc1Cl,-3.47%,
C=CCNC(=S)NNC(=O)c1cc(Cl)ccc1OC,8.59%,
CN(Cc1cc2cc(F)ccc2[nH]1)Cc1nc(-c2cnccn2)no1,-3.79%,
O=c1[nH][nH]c(=O)c2cc(N3CCCC3)ccc12,-1.14%,
CN1CCN(S(=O)(=O)c2ccc(NC(=O)C3CCCO3)cc2)CC1 (stereo not drawn),-9.73%,
O=C(NC(=S)Nc1ccc(NC(=O)c2cccs2)cc1)c1ccc([N+](=O)[O-])cc1,-13.7%,

SMILES,"activity, negative = inhibition",Potency
O=C(NC(=O)c1cc(OCC(F)(F)F)ccc1OCC(F)(F)F)Nc1ccccc1,1.1%,
O=C(c1cccs1)N(C(=O)c1cccs1)c1ccccn1,-0.508%,
O=C(c1cccc(S(=O)(=O)N2CCOCC2)c1)N1CCOCC1,-5.52%,
CCn1nc(C)c(CN2CCN(Cc3ccc(OC)c(C)c3C)C(CCO)C2)c1C (stereo not drawn),-0.693%,
O=C(NCCc1ccccn1)c1cccnc1Oc1ccc(Cl)cc1,9.99%,
O=C(NCc1cccnc1)c1cccc(-c2cc3ccccc3oc2=O)c1,-7.95%,
NC(N)=Nc1nc2ccc(Br)cc2c(=O)[nH]1,11.2%,
Fc1ccccc1COc1ccccc1CNCc1ccncc1,8.32%,
CCCS(=O)(=O)N1CCC(CCOc2ccccc2)(C(=O)OCC)CC1,-8.63%,
O=C(CCN1C(=O)c2ccccc2C1=O)NCCCn1ccnc1,-1.64%,
CCCSc1nsc(N)n1,,20 µM (active)
CN(C)C(CNC(=O)c1ccc(S(=O)(=O)NCc2ccco2)cc1)c1ccccc1 (stereo not drawn),11.2%,
CC(=O)Nc1ccc(Nc2nc3c(S(=O)(=O)c4ccc(C)c(C)c4)nnn3c3ccccc23)cc1,139%,
CC(C)(C)c1nc2ccccc2c(=O)n1N1C(=O)c2ccccc2C1=O,-5.76%,
Cc1n[nH]c(=S)n1/N=C/c1ccc(Br)o1,5.13%,
N#Cc1ccccc1-n1c(N)c(C(=O)N2CCCC2)sc1=S,,11.2 µM (active)
CCc1ccccc1NC(=S)N(CCN1CCCCCC1)Cc1ccco1,-4.85%,
CC(C)[C@@H]1NC(=O)[C@H](Cc2ccccc2)NC(=O)[C@@H](CC(=O)O)NC(=O)CNC(=O)[C@H](CCCNC(=N)N)NC1=O,7.85%,
Cc1nn(C)cc1/C=C1\CCC/C(=C\c2cn(C)nc2C)C1=O,,28.2 µM (active)
Cn1nc(C(F)(F)F)c2cc(C(=O)N3CCOCC3)sc21,5.73%,
